From PubChem
HPGD inh: qHTS Assay for Inhibitors of HPGD (15-Hydroxyprostaglandin Dehydrogenase). 15-hydroxyprostaglandin dehydrogenase [NAD(+)] (Homo sapiens), P15428. purified HPGD, NADH fluorescence kinetic, PGE2 substrate. Potency, µM, most hits filed as inhibitors. 150,000 tested, 4.3% active. AID 894, 2007
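20 nM HPGD preincubated 15 min at room temperature with compound in 50 mM Tris-HCl pH 8, 0.01% Tween 20. Started with 1 mM NAD+ and 30 uM prostaglandin E2; NADH fluorescence (360/450 nm) read 5 times over 30-s intervals, last minus first.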
LMNA splice mod: qHTS Assay for Modulators of Lamin A Splicing; Potency, µM (highest dose often 46.1 µM), actives largely listed as inhibitors; 200,000 tested, 0.01% active; HeLa LMNA splicing GFP/RFP minigene ratio, 48 h; active = well fitted inhibition curve with a large enough effect in the signal ratio, with a control signal flat, not every such curve was filed as active; inconclusive = small, poorly fitted or top-dose-only effect, or effect the other way, or a change in a side signal; the % refers to the signal ratio
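S3 HeLa stable clones carrying a lamin A-EGFP splicing minigene plus DsRed2 were seeded at 600 cells/well in Opti-MEM with 2% FBS, pin-dosed and incubated 48 h at 37°C. Acumen cytometry (488 nm) gave the GFP/RFP total-intensity ratio.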
12-hLO inh: qHTS Assay for Inhibitors of 12-hLO (12-human lipoxygenase); Polyunsaturated fatty acid lipoxygenase ALOX12 (Homo sapiens), P18054; purified 12-hLO, xylenol orange hydroperoxide absorbance; Potency, µM (top dose mostly 57.1 µM), actives largely listed as inhibitors; 150,000 tested, 0.12% active; active = well fitted inhibition curve with a large enough effect; inconclusive = small, poorly fitted or top-dose-only effect; also: nearly all actives have a fitted effect of over 55% in size
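Hydroperoxide formation by human 12-lipoxygenase from 40 uM arachidonic acid was followed colorimetrically via ferric-xylenol orange complex, using the 573/405 nm absorbance ratio. Enzyme concentration was 150 nM, with 30 min reaction at room temperature.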
ALDH1A1 block: qHTS Assay for Inhibitors of Aldehyde Dehydrogenase 1 (ALDH1A1); Aldehyde dehydrogenase 1A1 (Homo sapiens), P00352; Purified ALDH1A1, NADH fluorescence, propionaldehyde substrate; Potency, µM (doses to about 75.3 µM), hits mostly inhibitors; 220,000 tested, 7.3% active; AID 1030, 2008
Target sequence (P00352 whole entry, looked up): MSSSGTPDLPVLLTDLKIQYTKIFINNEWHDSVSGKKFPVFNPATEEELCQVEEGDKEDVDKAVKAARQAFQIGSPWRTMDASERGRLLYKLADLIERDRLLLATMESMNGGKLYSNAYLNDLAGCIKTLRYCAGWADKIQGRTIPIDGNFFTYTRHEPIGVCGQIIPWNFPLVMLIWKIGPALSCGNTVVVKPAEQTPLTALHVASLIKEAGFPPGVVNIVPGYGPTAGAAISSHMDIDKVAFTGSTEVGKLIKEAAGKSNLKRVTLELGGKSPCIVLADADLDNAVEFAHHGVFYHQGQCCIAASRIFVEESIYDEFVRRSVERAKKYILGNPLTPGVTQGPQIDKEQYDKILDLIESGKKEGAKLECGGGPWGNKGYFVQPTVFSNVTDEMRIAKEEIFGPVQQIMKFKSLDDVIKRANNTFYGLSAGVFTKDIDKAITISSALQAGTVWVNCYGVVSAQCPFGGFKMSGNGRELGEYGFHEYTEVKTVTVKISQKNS
PNC assembly inh: High Content Assay for Compounds that inhibit the Assembly of the Perinucleolar Compartment | 140,000 tested, 3.1% active | activity change (PNC), negative = inhibition, % at 10 µM | AID 2417, 2010 | PC3M PTB-GFP, PNC prevalence imaging, 16 h; hits give low values;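 active = readout at or below -70, meaning at least 70% loss of cells showing the perinucleolar compartment, a nuclear body marking cancer cells; inconclusive = readout between -30 and a set limit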
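PC3M cells stably expressing PTB-GFP, 750–1000 cells/well, treated 16 h at 37 °C with compound (23 nl of library stock), in duplicate. After paraformaldehyde fixation and Hoechst stain, imaged at 20x; PNC prevalence scored by image analysis.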
Numbers stand for hits; [ ] = remark or other dose. Hits are enriched below; roughly 10% of the tested compounds scored in any of these assays. Unless noted, calls follow the shape of the dose curve; as a rule, active = well fitted inhibition curve with a large enough effect (not every such curve was filed as active); inconclusive = small, poorly fitted or top-dose-only effect, or another doubt; inactive = no such curve, though single readings can be large or run the other way.

`COc1ccc(CN(Cc2ccco2)c2cnc(S(C)(=O)=O)nc2C(=O)Nc2ccc(F)cc2)cc1` gave LMNA splice mod inactive.
For COC(=O)[C@H](Cc1ccccc1)NC(=O)[C@H]1C[C@@H]1[C@H](NC(=O)OCc1ccccc1)c1ccccc1 the results were HPGD inh inactive, 12-hLO inh inactive and ALDH1A1 block inactive.
Screening CC(C)c1csc(CN2CCC(N3CCC(C(=O)NCC4CCCO4)CC3)CC2)n1 (configuration not stated) returned LMNA splice mod inactive and ALDH1A1 block inactive.
For CC(=O)OC1CC(OC(C)=O)[C@]2(C)C(CC(OC(C)=O)[C@@]3(C)C4=CC(=O)OC(c5ccoc5)[C@]4(C)CCC32)C1(C)C (some centres not stated) the results were HPGD inh inactive, 12-hLO inh inactive and ALDH1A1 block inactive.
For COC(=O)CN(C)C1CC(=O)N(c2ccc(Cl)cc2)C1=O (configuration not stated) the results were HPGD inh inactive, LMNA splice mod inactive, 12-hLO inh inactive, ALDH1A1 block 3.2µM and PNC assembly inh inactive.
Screening COc1c2c(cc3c1C(CC(=O)c1c(O)c(OC)c4occc4c1OC)[N+](C)(C)CC3)OCO2 (configuration not stated) returned HPGD inh inactive and ALDH1A1 block inactive.
For COc1cccc(-n2nc(-c3ccnn3-c3ccc(C)cc3)c(=O)n(C)c2=O)c1 the results were HPGD inh inactive, LMNA splice mod inactive, 12-hLO inh inactive, ALDH1A1 block 39.8µM and PNC assembly inh inconclusive.
`Cc1cccc([C@H]2[C@@H]3C=CC(C)C[C@@H]3C(=O)N2Cc2ccccc2)c1` (some centres not stated) gave HPGD inh inactive, 12-hLO inh inactive[0.00818 µM] and ALDH1A1 block inconclusive.
`Cc1nc2ncnn2c(C)c1CCC(=O)Nc1ccc(S(=O)(=O)N2CCCCCC2)cc1` gave HPGD inh 15.8µM, LMNA splice mod inactive, 12-hLO inh inactive, ALDH1A1 block 6.31µM and PNC assembly inh -93.8.
Screening COc1ccc(C(=O)N2CCC3(CCCN(Cc4nccs4)C3)CC2)cc1 returned HPGD inh inactive, 12-hLO inh inactive and ALDH1A1 block inactive.
For Cn1c(=O)c2[nH]c(Nc3ccccc3)nc2n(C)c1=O the results were HPGD inh inactive, LMNA splice mod inconclusive, 12-hLO inh inactive, ALDH1A1 block inactive and PNC assembly inh -100.
For COc1ccc(NC(=O)Cn2ccn(Cc3ccccc3)c(=O)c2=O)cc1Cl the results were LMNA splice mod inactive.
Screening Cc1ccc(CNC(=O)c2cc3c(=O)n(Cc4cccnc4)ccc3nc2C)cc1 returned LMNA splice mod inactive.
`CCOC(=O)c1c(NC(=O)CSc2nnc(-c3ccco3)o2)sc(C(C)=O)c1C` gave HPGD inh 16µM, LMNA splice mod inactive, 12-hLO inh inactive, ALDH1A1 block inactive and PNC assembly inh inactive.
Screening Cc1ccc(C)c(-n2c(C)cc(/C=N/NC(=O)c3c(C)nc4cc(C)ccn34)c2C)c1 returned HPGD inh inconclusive, LMNA splice mod inconclusive, 12-hLO inh inactive, ALDH1A1 block 13µM and PNC assembly inh inactive.
Cc1cc(C)nc(SCC(=O)N/N=C/c2cccn2-c2cccc(C(F)(F)F)c2)n1 was read as HPGD inh inactive, LMNA splice mod inactive, 12-hLO inh inactive, ALDH1A1 block inactive and PNC assembly inh -108.
COc1ccc(CNC(=O)C/C(C)=N/NC(=O)C(c2ccccc2)c2ccccc2)cc1 was read as HPGD inh inactive, LMNA splice mod inactive, 12-hLO inh inactive, ALDH1A1 block 22µM and PNC assembly inh inactive.
For CS(=O)(=O)Nc1nnc(SCC(=O)N(c2ccccc2)c2ccccc2)s1 the results were HPGD inh inactive, LMNA splice mod inactive, 12-hLO inh inactive, ALDH1A1 block 32µM and PNC assembly inh inactive.
For FC(F)(F)c1nnc2n1N=C(c1cccs1)CS2 the results were LMNA splice mod inactive and ALDH1A1 block inactive.
For O=[N+]([O-])c1ccc2nc(-c3ccccc3)oc2c1 the results were LMNA splice mod inactive and ALDH1A1 block inconclusive.
Cc1nc(SCC(=O)NCc2ccco2)nc(C)c1C was read as HPGD inh 7.9µM, LMNA splice mod inactive, 12-hLO inh inactive, ALDH1A1 block 25µM and PNC assembly inh inconclusive.
Screening Nc1nc(-c2nonc2N)no1 returned LMNA splice mod inactive and ALDH1A1 block inactive.
`COC(=O)c1ccc(NC(=S)NC2c3ccccc3CC2O)cc1` (configuration not stated) gave LMNA splice mod inactive and ALDH1A1 block inconclusive.
Screening Cc1cccc(N=Nc2c(C)nn(-c3ccccc3)c2N)c1C returned HPGD inh 16µM, LMNA splice mod inconclusive, 12-hLO inh inactive, ALDH1A1 block inactive and PNC assembly inh -134.
`Cc1ccc(C)c(SCC(=O)NCc2ccco2)c1` gave HPGD inh 7.9µM, LMNA splice mod inactive[0.0737 µM], 12-hLO inh inactive, ALDH1A1 block inconclusive and PNC assembly inh inactive.
`Cc1n[nH]c(=S)n1/N=C/c1ccccc1` gave HPGD inh inconclusive, LMNA splice mod inactive, 12-hLO inh inactive, ALDH1A1 block inactive and PNC assembly inh inactive.
For Cc1cccc(C)c1-n1c(C)cc(/C=C2\NC(=O)NC2=O)c1C the results were HPGD inh inconclusive, LMNA splice mod inactive, 12-hLO inh inactive, ALDH1A1 block 15.8µM and PNC assembly inh inactive.
Screening O=C(c1ccncc1)N1CCC2(CC1)CCN(c1ccccc1)CC2 returned HPGD inh inactive, 12-hLO inh inactive and ALDH1A1 block inactive.
`N#C/C(=C/c1ccc(N2CCOCC2)o1)C(=O)NC1CCCCC1` gave LMNA splice mod inactive and ALDH1A1 block 6.3µM.
`O=C(CSc1nc2[nH]ncc2c(=O)n1-c1ccccc1)N1CCCCCC1` gave ALDH1A1 block 5.01µM.
For Cc1ccc(CSCC(=O)NCc2ccco2)cc1 the results were LMNA splice mod inactive and ALDH1A1 block inconclusive.
Screening O=c1cnc2cnc(N3CCNCC3)nc2n1CCc1ccccc1 returned HPGD inh inconclusive, 12-hLO inh inactive and ALDH1A1 block inconclusive.
For COc1ccc(Nc2cnn(-c3nc4ccccc4s3)c(=O)c2Cl)cc1 the results were HPGD inh inactive, LMNA splice mod inconclusive, 12-hLO inh inactive, ALDH1A1 block 8.91µM and PNC assembly inh inactive.
Screening O=C(CNC(=O)c1cccs1)OCC(=O)c1ccccc1 returned HPGD inh inactive, LMNA splice mod inactive, 12-hLO inh inactive, ALDH1A1 block inactive and PNC assembly inh inactive.
